Drawing on PubChem BioAssay AID1259400 (National Center for Advancing Translational Sciences (NCATS), 2018), this text covers activity change, negative = inhibition for 56 compounds.

Out of some 350,000 compounds screened, about 2,100 (0.6%) were called active. Inconclusive results (about 1%) are left out. The sample as a whole holds a higher share of actives than the screen did. Unmarked numbers belong to inactive results.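 The calls were made as follows: active = activity change of -60% or lower, but not beyond a set lower limit; inconclusive = change between -60% and -40%, or beyond the set limit; inactive = change above -40%.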
% is scaled to controls: 0 for no effect and ±100 for the full control effect.

The target in this experiment is Relaxin receptor 1 (Homo sapiens) (UniProt Q9HBX9). The experiment is described as follows: qHTS Assay for Antagonists of the Relaxin Receptor RXFP1. To be noted: HEK293-RXFP1, relaxin-stimulated cAMP HTRF, 30 min; at 57.5 µM; active compounds read low.
Relaxin receptor 1 (Homo sapiens), sequence (Q9HBX9 whole entry, looked up): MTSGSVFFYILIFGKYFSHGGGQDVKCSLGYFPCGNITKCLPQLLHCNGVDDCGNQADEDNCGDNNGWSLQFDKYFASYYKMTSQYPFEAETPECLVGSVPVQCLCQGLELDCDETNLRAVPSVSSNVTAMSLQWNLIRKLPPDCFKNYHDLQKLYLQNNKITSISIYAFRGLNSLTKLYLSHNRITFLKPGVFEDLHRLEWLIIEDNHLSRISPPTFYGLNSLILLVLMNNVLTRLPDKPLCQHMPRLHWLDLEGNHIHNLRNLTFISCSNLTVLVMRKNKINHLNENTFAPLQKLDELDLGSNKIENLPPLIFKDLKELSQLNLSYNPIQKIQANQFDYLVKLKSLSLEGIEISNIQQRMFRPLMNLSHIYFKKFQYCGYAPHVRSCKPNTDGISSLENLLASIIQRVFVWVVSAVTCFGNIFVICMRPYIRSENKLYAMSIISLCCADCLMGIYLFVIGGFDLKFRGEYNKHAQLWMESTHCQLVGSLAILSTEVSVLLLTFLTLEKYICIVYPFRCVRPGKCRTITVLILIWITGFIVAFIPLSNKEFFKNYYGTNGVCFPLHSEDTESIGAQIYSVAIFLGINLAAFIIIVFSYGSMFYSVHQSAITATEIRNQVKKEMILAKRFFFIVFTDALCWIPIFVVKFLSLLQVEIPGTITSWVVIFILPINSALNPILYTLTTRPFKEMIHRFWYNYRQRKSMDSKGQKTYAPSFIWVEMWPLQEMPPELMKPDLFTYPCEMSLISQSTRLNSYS
As for `CCc1cccc(NC(=O)CN(C)S(=O)(=O)c2ccc3[nH]c4c(c3c2)CCCC4)c1`, the activity change, negative = inhibition was -7.15%.

`NNc1nc2c(Cl)cccc2s1`: the activity change, negative = inhibition was -80.1% (active).

Regarding `Cc1ccc(Cl)cc1NC(=O)C(C)n1nnc2sc(-c3ccccc3)cc2c1=O` (stereo unspecified), the activity change, negative = inhibition was -12.2%.

For `CCC(=O)Nc1ccc(C)cc1-c1nc2ccccc2n(Cc2ccccc2)c1=O`, the activity change, negative = inhibition is -2.19%. Regarding `CCOC(=O)C1Cn2c(nc3c(c2=O)C(C)(CC)Cc2ccccc2-3)S1` (stereo unspecified), the activity change, negative = inhibition is -6.89%. On to `Cc1ccc2nc(-c3ccc(O)cc3)c(Nc3ccc4c(c3)OCO4)n2c1`, for which the activity change, negative = inhibition was 15.3%.

Consider `COc1ccc(OC)c(C(=O)NC2CCCc3c2cnn3-c2cc(C)cc(C)c2)c1` (stereo unspecified), for which the activity change, negative = inhibition was 2.28%. Consider `COc1ccc(Cl)cc1N(CC(=O)N1CCCCC1)S(C)(=O)=O`, for which the activity change, negative = inhibition was 15.3%. The value for `CC(CCCc1ccccc1)NC(=O)c1nn(-c2ccc(Cl)cc2)nc1CO` (stereo unspecified) was -85.1% (active); that for `COC(=O)c1cc(Cl)c(NC(C)=O)cc1OC` was -14.6%; that for `CCn1c(C)c(C)c2cc(C(=O)NCCc3cc(OC)ccc3OC)ccc21` was -30.2%.

On to `COc1ccccc1N1CCN(S(=O)(=O)CCNC(=O)COc2ccc(F)cc2)CC1`, for which the activity change, negative = inhibition was 8.32%.

Take `CN1CCN(CCCNC(=O)c2ccc(/C=C3\Oc4ccccc4N(Cc4ccc(Cl)cc4)C3=O)cc2)CC1`: the activity change, negative = inhibition is 6.65%. The value for `c1ccc2c(NC3C4CC5CC(C4)CC3C5)nc(N3CCOCC3)nc2c1` (stereo unspecified) was -78.7% (active); that for `Cc1cccc(C)c1NC(=O)c1ccc(N)cc1` was 14.2%. With `COc1cc(/C=C/C(N)=O)cc(OC)c1OC` the figure was -9.25%. For `COc1ccccc1N1CCN(CCCNC(=O)c2cnn(-c3ccccc3Cl)c2C2CCN(C(=O)OC(C)(C)C)CC2)CC1`, the activity change, negative = inhibition was -27.8%. With `CCc1nnc(NC(=O)c2ccco2)s1` the figure was 0.195%; with `Cn1cccc1/C=C1\SC(=O)N(CC(=O)Nc2ccc(F)cc2)C1=O`, -75.7% (active); with `O=C(N/N=C/c1ccco1)c1csc2c1CCCC2`, -11.1%. `CCCn1c(NCc2ccc(N(CC)CC)cc2)nc2ccccc21`: the activity change, negative = inhibition was -15%. The value for `CCOC(=O)c1c(S(=O)(=O)NCC(=O)Nc2ccc(Cl)c(C(F)(F)F)c2)c(C)n(C)c1C` was -8.26%; that for `O=c1cnnc(Nc2ccccc2)[nH]1` was 9%. Take `COc1ccccc1C(=O)NCC(=O)OCC(=O)Nc1nnc(-c2ccccc2)o1`: the activity change, negative = inhibition is -0.478%. On to `CCOc1ccccc1NC(=O)c1ccc2c(c1)CCN2S(=O)(=O)c1ccc(C)cc1`, for which the activity change, negative = inhibition was 1.03%.

Turning to `O=C(NNC(=O)c1ccco1)Nc1ccccc1`, the activity change, negative = inhibition is -5.56%. With `C#CCOc1ccc(/C=C2/C(=O)ON=C2C)cc1OCC` the figure was -2.39%; with `COc1cc(CNC2CCCCC2)c(Br)cc1OC1CCCC1`, -7.24%. The value for `CCOC(=O)c1c(NC(C)=O)c2c3c(sc2n1Cc1c(C)cc(C)cc1C)CCCC3` was -73.1% (active). Take `O=C(CCC(=O)N1CC2CCCN2c2ccccc21)NCc1ccccc1Cl` (stereo unspecified): the activity change, negative = inhibition is -15%. For `COc1ccc(CCC(=O)NCCc2csc(-c3ccc(Cl)cc3)n2)cc1`, the activity change, negative = inhibition was -21.7%. Turning to `O=C(NCc1cccnc1)c1cn(-c2ccccc2)nc1-c1cccs1`, the activity change, negative = inhibition was -17.9%. Turning to `COc1ccc(CCNC(=O)c2cn(C)c3ccc(S(=O)(=O)N(C)C4CCCCC4)cc3c2=O)cc1OC`, the activity change, negative = inhibition was -10.4%. As to `CCC1=Nc2cc(C(=O)NCCCN3CCOCC3)ccc2Sc2ccc(Br)cc21`, the activity change, negative = inhibition was -16.7%. Turning to `CC(=O)Oc1ccccc1C(=O)Nc1ncc([N+](=O)[O-])s1`, the activity change, negative = inhibition was -60.7% (active). Regarding `CCc1nnc(SCc2c(F)cccc2Cl)c2cc3sccc3n12`, the activity change, negative = inhibition was 3.15%. The value for `Cc1ccc(NC(=O)c2ccco2)cc1` was -9.99%; that for `COc1cccc2sc(N(CCCN(C)C)C(=O)C(c3ccccc3)c3ccccc3)nc12` was -77.3% (active). The value for `CC(=O)c1c(C)[nH]c(=S)c(C#N)c1-c1ccc(F)cc1` was 7.17%; that for `O=C(O)c1c(CNCc2cccc(F)c2)c2ccccc2n1Cc1ccccc1` was -7.86%. The value for `O=S(=O)(NCC(c1ccccc1)N1CCc2ccccc21)c1ccccc1` (stereo unspecified) was -18.8%. For the compound `COc1ccc(S(=O)(=O)NCC(c2ccc(N(C)C)cc2)N2CCc3ccccc32)cc1OC` (stereo unspecified), the activity change, negative = inhibition is -3.43%. With `CC(=O)c1ccc(NC(=O)CSc2c(C(C)C)cnc3c2c(=O)n(C)c(=O)n3C)cc1` the figure was 3.09%; with `CCN1CCC(O)(/C=C/c2ccc(C)cc2)C(C(=O)/C=C/c2ccc(C)cc2)C1` (stereo unspecified), -75.3% (active). On to `Cc1cccc(-n2ncc(C(=O)N3CCC(C)CC3)c2C2CCN(C(=O)OC(C)(C)C)CC2)c1`, for which the activity change, negative = inhibition was 1.6%.

As to `O=C(CN1CCOCC1)Nc1cccc([N+](=O)[O-])c1`, the activity change, negative = inhibition is -13.2%. For the compound `COc1ccc(-c2[nH]ncc2/C=N/NC(=O)c2cc(Br)ccc2O)c(OC)c1`, the activity change, negative = inhibition is -30%. Consider `COc1ccc(Cn2ccnc2SCC(=O)Nc2ccc3c(c2)OCO3)cc1`, for which the activity change, negative = inhibition is -2.29%. Turning to `Oc1ccc(/C=N/Nc2ccc(C(F)(F)F)cn2)cc1O`, the activity change, negative = inhibition is -72.1% (active). With `O=C(Cn1nc(Cc2cccnc2)c2ccccc2c1=O)N1CCN(c2ccccc2F)CC1` the figure was 5.94%; with `COc1ccccc1C(=O)Nc1c(C(=O)N(C)Cc2ccccc2)sc2nc(C)c(Cl)c(C)c12`, -8.81%. With `CCCCOc1ccc(Cn2c(=O)oc3ccc(C)cc32)cc1OC` the figure was -39.4%; with `CCC(Sc1nc2n[nH]c(C)c2c(=N)n1-c1ccccc1Cl)C(=O)N(CC)CC` (stereo unspecified), -33.6%; with `CCOc1ccccc1C(=O)Nc1ccc(S(=O)(=O)N2CCCCC2c2cccnc2)cc1` (stereo unspecified), -12.4%. Consider `Cc1cccc(NC(=O)c2nc(S(=O)(=O)Cc3ccccc3)ncc2Cl)c1`, for which the activity change, negative = inhibition was -89.5% (active). For the compound `COc1ccc(N2CCN(C(=O)CSCc3nc(-c4ccccc4Cl)oc3C)CC2)cc1`, the activity change, negative = inhibition was -64.6% (active).
